30 molecules from PubChem BioAssay (Tox21) can be followed below.

Molecules are shown by their SMILES. Results filed as inconclusive are left out. A number with no mark means an inactive call. Active and inactive are the calls of the source. Calls come from the whole dose curve; as a rule, active = well fitted curve in the direction sought with a large enough effect in the repeat runs; inconclusive = weak or mixed curves; inactive = no such curve, though single readings can be large; an effect the other way counts as inactive or inconclusive.

The target of experiment [1] is Cytochrome P450 2D6 (Homo sapiens) (UniProt P10635). The experiment can be described thus: Cytochrome P450 Family 2 Subfamily D Member 6 (CYP2D6) small molecule antagonists: luciferase reporter qHTS assay (AID 1671196). For activity change, negative = inhibition: series mostly up to about 120 µM. Note: nearly all actives have a fitted effect of over 50% in size. Note: potency is the fitted concentration of half-maximal effect. The procedure, abridged: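 Cell-free P450-Glo system: CYP2D6 with proluciferin substrate was pre-incubated with compound for 10 min, then reacted with NADPH regeneration for 1 h at room temperature. Luciferin product was detected after 20 min, and data were reported as relative luminescence units.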
A general note: A reporter such as luciferase makes a cellular process visible.

For experiment [2], the target named is Cytochrome P450 2C19 (Homo sapiens) (UniProt P33261). Description: Cytochrome P450 Family 2 Subfamily C Member 19 (CYP2C19) small molecule antagonists: luciferase reporter qHTS assay (AID 1671197). For activity change, negative = inhibition: series mostly up to about 120 µM. Note: nearly all actives have a fitted effect of over 65% in size. Note: potency is the fitted concentration of half-maximal effect. The procedure, abridged:
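CYP2C19 P450-Glo, 1536-well qHTS. Cpd + enzyme/proluciferin substrate 10 min RT; + NADPH regen, 37C 1 h; stop with luciferin detection reagent, 20 min RT, luminescence (RLU). Pos ctrl ketoconazole.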

Experiment [3] addresses Cytochrome P450 2C9 (Homo sapiens) (UniProt P11712). Description: Cytochrome P450 Family 2 Subfamily C Member 9 (CYP2C9) small molecule antagonists: luciferase reporter qHTS assay (AID 1671198). For activity change, negative = inhibition: series mostly up to about 120 µM. Note: nearly all actives have a fitted effect of over 50% in size. Note: potency is the fitted concentration of half-maximal effect. The procedure, abridged:
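Enzyme-substrate mix preincubated with compound 10 min at room temperature; reaction started with NADPH regeneration solution, 1 h 37C. Luminescent luciferin product read after 20 min detection reagent.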

Experiment [4] deals with Cytochrome P450 1A2 (Homo sapiens) (UniProt P05177). Description: Cytochrome P450 Family 1 Subfamily A Member 2 (CYP1A2) small molecule antagonists: luciferase reporter qHTS assay (AID 1671199). For activity change, negative = inhibition: series mostly up to about 120 µM. Note: nearly all actives have a fitted effect of over 50% in size. Note: potency is the fitted concentration of half-maximal effect. The procedure, abridged: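 P450-Glo CYP1A2 enzyme–proluciferin substrate mix with compound 10 min at room temperature, then NADPH regeneration 1 h at room temperature. Luciferin detection reagent added, luminescence read after 20 min; furafylline positive control.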

The target in experiment [5] is Voltage-gated inwardly rectifying potassium channel KCNH2 (Homo sapiens) (UniProt Q12809). Description: Human Ether-a-go-go-Related Gene (hERG) channel small molecule antagonists: fluorescence cell-based qHTS assay (AID 1671200).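 Note: hERG-expressing U2OS cells given a thallium stimulus after FluxOR II dye loading; series mostly up to about 77 µM; nearly all actives have a fitted effect of over 50% in size.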 The procedure, abridged:
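Read-out: thallium influx as a surrogate for potassium, tracked as fluorescence (480 nm ex/540 nm em) every second for 2 min after Stimulus Buffer addition in dye-loaded hERG-U2OS cells.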
On the technique in general: Block of hERG is tested as a sign of cardiac risk.

The target in experiment [6] is Cytochrome P450 3A4 (Homo sapiens) (UniProt P08684). Description: Cytochrome P450 Family 3 Subfamily A Member 4 (CYP3A4) small molecule antagonists: luciferase reporter qHTS assay (AID 1671201). For activity change, negative = inhibition: series mostly up to about 120 µM. Note: nearly all actives have a fitted effect of over 50% in size. Note: potency is the fitted concentration of half-maximal effect. The procedure, abridged:
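Luminescent readout (RLU) proportional to CYP3A4 activity, from luciferin generated off a proluciferin substrate. Enzyme–substrate mix plus compound 10 min at room temp, NADPH regeneration 1 h, detection reagent 20 min.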
% is set by controls: 0 for no effect and ±100 for the full control effect.

Cytochrome P450 2C19 (Homo sapiens), sequence (P33261 whole entry, looked up): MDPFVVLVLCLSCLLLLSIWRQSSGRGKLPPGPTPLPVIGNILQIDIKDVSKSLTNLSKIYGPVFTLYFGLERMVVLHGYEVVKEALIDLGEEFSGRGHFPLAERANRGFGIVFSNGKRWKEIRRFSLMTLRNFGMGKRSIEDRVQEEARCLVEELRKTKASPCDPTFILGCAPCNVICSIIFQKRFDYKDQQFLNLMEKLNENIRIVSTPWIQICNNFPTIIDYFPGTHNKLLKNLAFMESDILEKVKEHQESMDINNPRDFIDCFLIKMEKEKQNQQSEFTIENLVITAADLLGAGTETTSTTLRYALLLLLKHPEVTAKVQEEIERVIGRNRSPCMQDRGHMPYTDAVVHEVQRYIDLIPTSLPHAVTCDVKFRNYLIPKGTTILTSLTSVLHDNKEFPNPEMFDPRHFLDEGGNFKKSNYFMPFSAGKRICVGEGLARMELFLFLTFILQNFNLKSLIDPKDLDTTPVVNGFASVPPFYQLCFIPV
Cytochrome P450 3A4 (Homo sapiens), sequence (P08684 whole entry, looked up): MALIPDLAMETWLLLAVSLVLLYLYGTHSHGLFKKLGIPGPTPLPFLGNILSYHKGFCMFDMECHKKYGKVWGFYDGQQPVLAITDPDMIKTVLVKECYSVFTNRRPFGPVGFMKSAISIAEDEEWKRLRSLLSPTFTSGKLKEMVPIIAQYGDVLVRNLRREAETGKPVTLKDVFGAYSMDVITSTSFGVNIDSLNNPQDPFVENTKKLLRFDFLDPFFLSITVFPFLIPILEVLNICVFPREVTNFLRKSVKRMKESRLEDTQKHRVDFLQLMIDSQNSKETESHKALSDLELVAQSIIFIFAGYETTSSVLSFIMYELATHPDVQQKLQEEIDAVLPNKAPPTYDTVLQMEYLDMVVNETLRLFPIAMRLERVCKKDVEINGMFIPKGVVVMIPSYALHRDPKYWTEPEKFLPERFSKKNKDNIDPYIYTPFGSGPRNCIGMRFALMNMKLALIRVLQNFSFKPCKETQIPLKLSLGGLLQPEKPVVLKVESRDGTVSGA
Cytochrome P450 2D6 (Homo sapiens), sequence (P10635 whole entry, looked up): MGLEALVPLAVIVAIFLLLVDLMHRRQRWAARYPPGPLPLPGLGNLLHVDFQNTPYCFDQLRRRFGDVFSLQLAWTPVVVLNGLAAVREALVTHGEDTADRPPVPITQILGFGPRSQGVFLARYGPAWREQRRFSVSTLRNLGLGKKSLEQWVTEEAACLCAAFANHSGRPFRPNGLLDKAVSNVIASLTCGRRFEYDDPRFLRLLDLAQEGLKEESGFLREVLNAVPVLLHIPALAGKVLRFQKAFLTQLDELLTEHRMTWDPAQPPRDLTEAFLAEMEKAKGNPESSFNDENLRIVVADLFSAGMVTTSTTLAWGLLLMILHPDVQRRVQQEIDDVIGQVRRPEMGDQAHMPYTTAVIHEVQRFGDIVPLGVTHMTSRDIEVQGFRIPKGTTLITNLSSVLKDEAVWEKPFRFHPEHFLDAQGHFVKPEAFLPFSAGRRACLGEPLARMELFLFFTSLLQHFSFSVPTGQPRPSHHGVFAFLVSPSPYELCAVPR
Voltage-gated inwardly rectifying potassium channel KCNH2 (Homo sapiens), sequence (Q12809 whole entry, looked up): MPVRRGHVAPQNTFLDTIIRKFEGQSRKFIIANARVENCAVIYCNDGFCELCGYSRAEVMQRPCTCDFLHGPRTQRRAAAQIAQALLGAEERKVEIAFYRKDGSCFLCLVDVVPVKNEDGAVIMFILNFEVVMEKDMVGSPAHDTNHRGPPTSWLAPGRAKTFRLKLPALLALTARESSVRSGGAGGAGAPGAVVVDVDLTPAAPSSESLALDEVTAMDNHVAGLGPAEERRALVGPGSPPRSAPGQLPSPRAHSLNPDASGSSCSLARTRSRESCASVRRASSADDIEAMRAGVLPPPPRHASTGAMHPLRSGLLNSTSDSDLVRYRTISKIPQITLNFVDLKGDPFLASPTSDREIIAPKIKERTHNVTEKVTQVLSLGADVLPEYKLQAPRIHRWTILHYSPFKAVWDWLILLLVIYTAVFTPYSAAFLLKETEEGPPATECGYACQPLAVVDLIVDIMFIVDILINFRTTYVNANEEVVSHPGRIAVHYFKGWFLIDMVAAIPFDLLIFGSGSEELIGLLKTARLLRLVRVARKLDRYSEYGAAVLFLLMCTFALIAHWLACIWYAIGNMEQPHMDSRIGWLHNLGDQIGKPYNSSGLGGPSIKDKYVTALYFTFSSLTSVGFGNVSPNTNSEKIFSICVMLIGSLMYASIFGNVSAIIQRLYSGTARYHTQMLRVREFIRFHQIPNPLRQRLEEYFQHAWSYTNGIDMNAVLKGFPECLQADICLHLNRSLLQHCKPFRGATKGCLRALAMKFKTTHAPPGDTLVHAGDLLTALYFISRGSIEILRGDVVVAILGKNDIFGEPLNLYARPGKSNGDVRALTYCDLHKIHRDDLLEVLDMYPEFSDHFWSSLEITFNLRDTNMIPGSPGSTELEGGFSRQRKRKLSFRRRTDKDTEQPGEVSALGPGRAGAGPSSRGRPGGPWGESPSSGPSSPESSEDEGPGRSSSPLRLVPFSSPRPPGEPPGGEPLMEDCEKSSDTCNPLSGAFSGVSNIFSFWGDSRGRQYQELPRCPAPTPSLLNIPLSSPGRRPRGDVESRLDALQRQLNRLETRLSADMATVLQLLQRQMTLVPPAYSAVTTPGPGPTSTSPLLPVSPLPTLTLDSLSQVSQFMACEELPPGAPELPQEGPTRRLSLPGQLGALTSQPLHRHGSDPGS
Cytochrome P450 2C9 (Homo sapiens), sequence (P11712 whole entry, looked up): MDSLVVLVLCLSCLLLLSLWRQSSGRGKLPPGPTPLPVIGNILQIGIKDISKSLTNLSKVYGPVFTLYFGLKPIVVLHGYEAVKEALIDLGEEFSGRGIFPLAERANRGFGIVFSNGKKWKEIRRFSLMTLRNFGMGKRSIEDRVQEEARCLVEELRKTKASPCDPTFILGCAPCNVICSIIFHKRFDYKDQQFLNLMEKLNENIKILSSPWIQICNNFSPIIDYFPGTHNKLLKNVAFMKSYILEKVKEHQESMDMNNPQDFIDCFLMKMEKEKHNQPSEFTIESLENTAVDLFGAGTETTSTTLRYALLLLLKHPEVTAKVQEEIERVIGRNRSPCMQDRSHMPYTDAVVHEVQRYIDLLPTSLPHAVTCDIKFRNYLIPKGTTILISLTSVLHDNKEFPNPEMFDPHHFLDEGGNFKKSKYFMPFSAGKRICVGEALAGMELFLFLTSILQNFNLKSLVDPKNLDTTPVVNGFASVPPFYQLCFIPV
Cytochrome P450 1A2 (Homo sapiens), sequence (P05177 whole entry, looked up): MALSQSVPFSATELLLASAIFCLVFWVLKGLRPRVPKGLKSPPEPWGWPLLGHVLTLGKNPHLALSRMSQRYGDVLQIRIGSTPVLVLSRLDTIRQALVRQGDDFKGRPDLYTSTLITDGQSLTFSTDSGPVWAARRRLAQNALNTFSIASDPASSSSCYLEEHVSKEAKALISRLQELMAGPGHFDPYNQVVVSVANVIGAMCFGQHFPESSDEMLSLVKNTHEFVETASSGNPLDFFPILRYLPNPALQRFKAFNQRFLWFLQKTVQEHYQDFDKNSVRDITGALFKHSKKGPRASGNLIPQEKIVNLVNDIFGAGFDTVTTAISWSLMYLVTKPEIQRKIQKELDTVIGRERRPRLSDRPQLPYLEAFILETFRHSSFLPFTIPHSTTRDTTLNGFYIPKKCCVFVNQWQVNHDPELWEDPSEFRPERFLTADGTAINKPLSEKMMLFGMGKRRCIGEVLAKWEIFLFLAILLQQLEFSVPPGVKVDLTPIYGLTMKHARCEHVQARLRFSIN

Turning to `C=C(C)C(=O)OCCNC(C)(C)C`, the Potency result in experiment [1], in experiment [3], in experiment [5] and in experiment [6] was “inactive” throughout. The Potency in experiment [2] is 70.9 µM (active); in experiment [4], 35.5 µM (active).

`CC(=C(CCOC(=O)C(C)C)SSC(CCOC(=O)C(C)C)=C(C)N(C=O)Cc1cnc(C)nc1N)N(C=O)Cc1cnc(C)nc1N`: the Potency entry in experiment [1], in experiment [2], in experiment [3], in experiment [4] and in experiment [5] was “inactive” throughout.

In the case of `CCCCC(CC)COCCO` (stereo not given), the Potency entry in experiment [1], in experiment [2], in experiment [3] and in experiment [6] was “inactive” each time. In experiment [4], the Potency was 17.8 µM (active).

Take `COc1cc(N)ccc1C`: the Potency in experiment [1] was 12.5 µM (active); in experiment [2], 1.98 µM (active); in experiment [3], 6.26 µM (active); in experiment [4], 4.98 µM (active); in experiment [6] it was 11.1 µM (active). Also, in experiment [5], the Potency result was “inactive”.

Turning to `O=C(O)c1ccc(Cl)cc1Cl`, the Potency result in experiment [1], in experiment [2], in experiment [3], in experiment [4], in experiment [5] and in experiment [6] was “inactive” in each case.

For the molecule `Cc1ccc2ccc(Cl)cc2n1`, the Potency result in experiment [1], in experiment [2], in experiment [3], in experiment [5] and in experiment [6] was “inactive” in each case. In addition, the Potency in experiment [4] was 15.5 µM (active).

For the molecule `COC(=O)c1ccccc1C(=O)c1ccc(OCCN2CCCCC2)cc1`, the Potency in experiment [1] was 15.5 µM (active). Besides, the Potency result in experiment [2], in experiment [3], in experiment [4], in experiment [5] and in experiment [6] was “inactive” in each case.

As for `CC(C)CCCC(C)(C)O`, the Potency entry in experiment [1], in experiment [2], in experiment [3], in experiment [4], in experiment [5] and in experiment [6] was “inactive” each time.

For the molecule `CCCCCCOc1ccccc1C(N)=O`, the Potency result in experiment [1], in experiment [5] and in experiment [6] was “inactive” throughout. Also, the Potency in experiment [2] is 17.4 µM (active); in experiment [3], 8.71 µM (active); in experiment [4], 13.8 µM (active).

Consider `O=C(CCN1CCN(CCO)CC1)N1c2ccccc2Sc2ccc(C(F)(F)F)cc21`, for which the Potency result in experiment [1], in experiment [2], in experiment [3], in experiment [4] and in experiment [5] was “inactive” throughout.

For the molecule `N[C@@H](CCC(=O)Nc1ccc([N+](=O)[O-])cc1)C(=O)O`, the Potency result in experiment [1], in experiment [2], in experiment [3], in experiment [4], in experiment [5] and in experiment [6] was “inactive” each time.

For the molecule `CN(C)c1ccc(C=O)cc1`, the Potency result in experiment [1], in experiment [5] and in experiment [6] was “inactive” in each case. Moreover, the Potency in experiment [2] was 79.6 µM (active); in experiment [3], 35.6 µM (active); in experiment [4], 35.6 µM (active).

As for `Cc1ccc(S(=O)(=O)O)c(C)c1`, the Potency entry in experiment [1], in experiment [2], in experiment [3], in experiment [4], in experiment [5] and in experiment [6] was “inactive” in each case.

`COc1ccc(S(=O)(=O)N2c3ccc(Cl)cc3[C@@](O)(c3ccccc3Cl)[C@H]2C(=O)N2CCC[C@@H]2C(N)=O)cc1OC`: the Potency result in experiment [1], in experiment [2] and in experiment [4] was “inactive” in each case. In addition, the Potency in experiment [3] is 17.4 µM (active).

Consider `CN1CCN(CC(=O)N2c3ccccc3C(=O)Nc3cccnc32)CC1`, for which the activity change, negative = inhibition was -4.49% [at 10.5 µM] in experiment [1]; 8.9% [at 10.5 µM] in experiment [2]; 2.89% [at 10.5 µM] in experiment [3]; 13.2% [at 10.5 µM] in experiment [4]; -0.112% [at 6.97 µM] in experiment [5]; 4.83% [at 10.5 µM] in experiment [6].

For `CCCCCCCCSCC`, the Potency result in experiment [1], in experiment [2], in experiment [3], in experiment [4], in experiment [5] and in experiment [6] was “inactive” throughout.

On to `CC(C)NCC(O)COc1ccc(COCCOC(C)C)cc1` (stereo not given), for which the Potency entry in experiment [1], in experiment [2], in experiment [3], in experiment [4] and in experiment [5] was “inactive” throughout.

For `CN(C)CCOCCO`, the Potency result in experiment [1], in experiment [2], in experiment [3], in experiment [4], in experiment [5] and in experiment [6] was “inactive” throughout.

As for `COc1ccc2nc(SCc3ncc(C)c(OC)c3C)[nH]c2c1`, the Potency in experiment [1] was 27.5 µM (active); in experiment [2], 2.19 µM (active); in experiment [3] it was 13.8 µM (active).

With `COc1cc2c(cc1OC)C(=O)CC2`, the Potency result in experiment [1], in experiment [2], in experiment [3], in experiment [5] and in experiment [6] was “inactive” throughout. In experiment [4], the Potency is 27.5 µM (active).

For `CC/C=C\CC1=C(C)CCC1=O`, the Potency entry in experiment [1], in experiment [3], in experiment [5] and in experiment [6] was “inactive” in each case. Also, the Potency was 63.3 µM (active) in experiment [2] and 31.7 µM (active) in experiment [4].

`CNC(=O)[C@H]1O[C@@H](n2cnc3c(NCc4cc(Cl)ccc4OCc4cc(C)no4)ncnc32)[C@H](O)[C@@H]1N`: the Potency result in experiment [1], in experiment [2] and in experiment [3] was “inactive” throughout.

As to `CN=C(NC#N)Nc1ccc(C2=NNC(=O)CC2C)cc1` (stereo not given), the Potency entry in experiment [1], in experiment [2], in experiment [3], in experiment [4], in experiment [5] and in experiment [6] was “inactive” throughout.

Regarding `Cc1[nH]cnc1-c1ccc(Cl)cc1`, the Potency in experiment [1] was 13.8 µM (active); in experiment [2] it was 15.5 µM (active); in experiment [3], 15.5 µM (active); in experiment [4], 2.19 µM (active).

Turning to `COc1nccnc1NS(=O)(=O)c1ccc(N)cc1`, the Potency result in experiment [1], in experiment [2], in experiment [3], in experiment [4], in experiment [5] and in experiment [6] was “inactive” in each case.

On to `c1ccc2c(c1)ccc1c3ccccc3ccc21`, for which the Potency entry in experiment [1], in experiment [2], in experiment [3], in experiment [5] and in experiment [6] was “inactive” in each case. Besides, the Potency in experiment [4] was 0.725 µM (active).

As for `CCCOC(OCCC)OCCC`, the Potency result in experiment [1], in experiment [2], in experiment [3], in experiment [4], in experiment [5] and in experiment [6] was “inactive” each time.

In the case of `CCCCCCOC(=O)CC`, the Potency result in experiment [1], in experiment [2], in experiment [3], in experiment [4], in experiment [5] and in experiment [6] was “inactive” throughout.

Regarding `CC(=O)c1ccc2c(c1)Cc1ccccc1-2`, the Potency entry in experiment [1], in experiment [5] and in experiment [6] was “inactive” in each case. In addition, the Potency in experiment [2] was 20 µM (active); in experiment [3], 12.6 µM (active); in experiment [4], 1.79 µM (active).

For `Cc1cc2cc3c(C)cc(=O)oc3c(C)c2o1`, the Potency entry in experiment [1], in experiment [2], in experiment [3] and in experiment [5] was “inactive” each time. Also, in experiment [4], the Potency was 6.45 µM (active).
